The supplement of paper PMC7366291
Where a name gives a salt, the structure may show the parent alone. ± gives the standard deviation or the standard deviation of the averaged measurements.

How the values were obtained:
Conditions in all cases: 25 µM; exposure: 24-48 hpf
[1] = tested on: Danio rerio Tg(wt1b:EGFP) embryo, pronephros; experiment: glomerular separation, fold change vs DMSO control; higher = glomeruli further apart (abnormal)
Procedure, shortened: (§1)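 Distances and angles describing the pronephros were computed by a Fiji macro from 16 reference points set manually on maximum projections of dorsal images. These images came from dechorionated Tg(wt1b:EGFP) zebrafish embryos held in agarose-filled 96-well plates after exposure to 25 μM compound in 0.5% DMSO, in HEPES-buffered E3 with 0.003% PTU, from 24 to 48 hpf at 28.5°C. Any value more than 2 SD from the feature mean was excluded. Features are stated as fold change relative to the mean of same-day DMSO-treated embryos.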

[2] = tested on: Danio rerio Tg(wt1b:EGFP) embryo, pronephros; experiment: glomerular width (mean of left and right), fold change vs DMSO control; higher = wider glomerulus
Procedure, shortened: as §1

[3] = tested on: Danio rerio Tg(wt1b:EGFP) embryo, pronephros; experiment: fraction of imaged embryos annotated as normal kidney; higher = less nephrotoxic; extreme values may be limits of the assay
Procedure, shortened: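 The value given is the share of embryos in each treatment scored as having a normal kidney. To obtain it, dechorionated Tg(wt1b:EGFP) zebrafish embryos were treated from 24 to 48 hpf at 28.5°C with 25 μM compound in 0.5% DMSO, in 5 mM HEPES-buffered E3 with 0.003% PTU. Pronephroi were imaged by widefield fluorescence (470 nm, 10 z-slices), and every embryo was annotated by hand from maximum projections.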

[4] = tested on: Danio rerio Tg(wt1b:EGFP) embryo, pronephros; experiment: pronephric angle neck segment to proximal convoluted tubule (mean of left and right), fold change vs DMSO control; higher = larger pronephric angle
Procedure, shortened: as §1

SMILES | glomerular separation [1] | glomerular width [2] | fraction of imaged embryos annotated as normal kidney [3] | pronephric angle neck segment [4]
CCOC(=O)c1cncn1[C@H](C)c1ccccc1 [Etomidate] | 0.978 ± 0.27 | 0.949 ± 0.067 | 0.833 | 1.03 ± 0.011
CC(C)c1cccc(C(C)C)c1O [Propofol] | 0.693 ± 0.2 | 1.02 ± 0.021 | 0.75 | 1.02 ± 0.14
Oc1ccc2c3c1O[C@H]1[C@@H](O)CC[C@@]4(O)[C@@H](C2)N(CC2CCC2)CC[C@]314 [Nalbuphine hydrochloride] | 0.874 ± 0.27 | 1 ± 0.033 | 0.75 | 1.04 ± 0.0056
C#C[C@]1(O)CC[C@H]2[C@@H]3CCC4=CC(=O)CCC4=C3C=C[C@@]21CC [Gestrinone] | 1.64 ± 0.91 | 1.119 ± 0.0059 | 0.417 | 1.03 ± 0.038
C#CCN(C)[C@H](C)Cc1ccccc1 [Selegiline hydrochloride] | 0.996 ± 0.51 | 0.969 ± 0.055 | 0.75 | 0.98 ± 0.017
NCC(O)c1ccc(O)cc1 (racemic) [(+,-)-Octopamine hydrochloride] | 0.97 ± 0.66 | 0.94 ± 0.042 | 0.909 | 0.987 ± 0.059
C[C@]12CC[C@@H]3c4ccc(OC(=O)N(CCCl)CCCl)cc4CC[C@H]3[C@@H]1CC[C@@H]2O [Estramustine] | 2.15 ± 0.79 | 0.792 ± 0.018 | 0.333 | 1.1 ± 0.03
C[C@]12CC[C@H](O)C[C@H]1CC[C@@H]1[C@@H]2C[C@@H](O)[C@]2(C)[C@@H](C3=CC(=O)OC3)CC[C@]12O [Digoxigenin] | 0.711 ± 0.21 | 0.994 ± 0.017 | 0.917 | 0.9639 ± 0.0077
CN[C@@H]1[C@@H](O)[C@@H](O[C@@H]2[C@@H](O)[C@H](O[C@H]3O[C@H](CN)CC[C@H]3N)[C@@H](N)C[C@H]2N)OC[C@]1(C)O.CN[C@@H]1[C@@H](O)[C@@H](O[C@@H]2[C@@H](O)[C@H](O[C@H]3O[C@H]([C@@H](C)N)CC[C@H]3N)[C@@H](N)C[C@H]2N)OC[C@]1(C)O.CN[C@@H]1[C@@H](O)[C@@H](O[C@@H]2[C@@H](O)[C@H](O[C@H]3O[C@H]([C@@H](C)NC)CC[C@H]3N)[C@@H](N)C[C@H]2N)OC[C@]1(C)O [Gentamicine sulfate] | 0.941 ± 0.25 | 1.02 ± 0.024 | 0.667 | 1.01 ± 0.029
CCC(COC(=O)c1cc(OC)c(OC)c(OC)c1)(c1ccccc1)N(C)C (stereo not given) [Trimebutine] | 0.875 ± 0.36 | 0.9518 ± 0.0092 | 0.917 | 1.01 ± 0.012
O=[N+]([O-])O[C@@H]1CO[C@H]2[C@@H]1OC[C@@H]2O [Isosorbide mononitrate] | 0.951 ± 0.48 | 1.04 ± 0.019 | 0.833 | 0.986 ± 0.021
C[N+]1(C)CCOC(O)(c2ccc(-c3ccc(C4(O)C[N+](C)(C)CCO4)cc3)cc2)C1 (stereo not given) [Hemicholinium bromide] | 0.878 ± 0.14 | 0.95 ± 0.00098 | 0.917 | 1 ± 0.1
CN(C)C(=O)Oc1ccc[n+](C)c1 [Pyridostigmine iodide] | 1.26 ± 0.35 | 0.982 ± 0.096 | 0.917 | 1.03 ± 0.013
CC(=O)O[C@H]1C[C@H](O[C@H]2[C@@H](O)C[C@H](O[C@H]3[C@@H](O)C[C@H](O[C@H]4CC[C@@]5(C)[C@H](CC[C@@H]6[C@@H]5C[C@@H](O)[C@]5(C)[C@@H](C7=CC(=O)OC7)CC[C@]65O)C4)O[C@@H]3C)O[C@@H]2C)O[C@H](C)[C@H]1O[C@@H]1O[C@H](CO)[C@@H](O)[C@H](O)[C@H]1O [Lanatoside C] | 1.4 ± 0.72 | 0.929 ± 0.065 | 0.917 | 1.01 ± 0.041
O=[N+]([O-])O[C@H]1CO[C@H]2[C@@H]1OC[C@H]2O[N+](=O)[O-] [Isosorbide dinitrate] | 1.15 ± 0.34 | 0.9189 ± 0.0074 | 0.833 | 1.02 ± 0.024
C[N+]1([O-])[C@@H]2C[C@@H](OC(=O)[C@H](CO)c3ccccc3)C[C@H]1[C@@H]1O[C@@H]12 (stereo not given in full) [Scopolamin-N-oxide hydrobromide] | 0.883 ± 0.35 | 1.03 ± 0.018 | 0.909 | 0.9285 ± 0.0031
CCN[C@@H](C)Cc1cccc(C(F)(F)F)c1 [Dexfenfluramine hydrochloride] | 0.736 ± 0.23 | 1.04 ± 0.037 | 0.917 | 1.01 ± 0.03
O=C(CCCN1CCC2(CC1)C(=O)NCN2c1ccccc1)c1ccc(F)cc1 [Spiperone] | 1.21 ± 0.45 | 0.978 ± 0.02 | 0.833 | 1.06 ± 0.078
C[N+](C)(C)CCCCCCCCCC[N+](C)(C)C [Decamethonium bromide] | 1.04 ± 0.55 | 1.01 ± 0.041 | 0.727 | 1.02 ± 0.021
CCC1(c2ccc(N)cc2)CCC(=O)NC1=O (stereo not given) [Glutethimide, para-amino] | 1.05 ± 0.27 | 1.04 ± 0.036 | 0.667 | 1.05 ± 0.021
Cc1cccc(C)c1NC1=NCCCS1 [Xylazine] | 0.757 ± 0.26 | 0.997 ± 0.018 | 0.833 | 0.966 ± 0.057
C[C@@H]1CN([C@H]2CC[C@](C#N)(c3ccc(F)cc3)CC2)CC[C@]1(C(=O)O)c1ccccc1 [Levocabastine hydrochloride] | 1.19 ± 0.32 | 1.06 ± 0.034 | 0.917 | 0.959 ± 0.011
CC1OC(OC2/C=C/C=C/C=C/C=C/CC/C=C/C=C/[C@H](C)[C@@H](O)[C@@H](C)[C@H](C)OC(=O)CC(O)CC(O)CC(O)CCC(O)C(O)C[C@]3(O)CC(O)C(C(=O)O)C(C2)O3)C(O)C(N)C1O (stereo not given in full) [Nystatine] | 0.778 ± 0.16 | 0.994 ± 0.05 | 1 | 1.05 ± 0.053
COc1cccc(C2(O)CCCCC2CN(C)C)c1 (stereo not given) [Tramadol hydrochloride] | 0.728 ± 0.23 | 0.989 ± 0.021 | 0.833 | 0.9988 ± 0.0034
C[C@]12Cc3c[nH]nc3C[C@@H]1CC[C@@H]1[C@@H]2CC[C@@]2(C)[C@H]1CC[C@]2(C)O [Stanozolol] | 1.31 ± 0.44 | 1.03 ± 0.076 | 0.75 | 1.01 ± 0.085
